Reference: PubChem BioAssay (Tox21)
Values joined by “and” are separate entries in the source; they are usually repeats but may differ in a detail not shown here. Equal values may be shown once. Records with an inconclusive call do not appear. Active and inactive are the calls of the source. Unless noted, the call rests on the fitted dose curve; in most records, active means well fitted curve in the direction sought with a large enough effect in the repeat runs; inconclusive means weak or mixed curves; inactive means no such curve, though single readings can be large; an effect the other way counts as inactive or inconclusive.

Columns and labels:
[1] = qHTS assay for small molecule agonists of the p53 signaling pathway (AID 651631; calls by dose curve; further: nearly all actives have a fitted effect of over 15% in size)
Method in brief: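 HCT-116 cells carrying a beta-lactamase reporter under p53 response elements were dosed with compound for 16 h at 37 °C. LiveBLAzer B/G FRET substrate was then added for 2 h at room temperature, and fluorescence intensity was read to detect pathway agonism.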

[2] = qHTS assay for small molecules that induce genotoxicity in human embryonic kidney cells expressing luciferase-tagged ATAD5 (AID 651632); further: nearly all actives have a fitted effect of over 15% in size; further: potency means the concentration at half of the fitted maximal effect
Method in brief: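 HEK293T cells carrying a luciferase reporter tagged to ATAD5 were exposed to compound or DMSO vehicle for 16 hr at 37C, 5% CO2. Amplite was added, and after 30 min at room temperature luciferase activity was read as a marker of ATAD5 induction.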

[3] = qHTS assay for small molecule agonists of the p53 signaling pathway - cell viability (AID 651633; calls by dose curve; further: nearly all actives have a fitted effect of over 30% in size; further: potency means the concentration at half of the fitted maximal effect)
Method in brief: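 p53RE-bla cells, seeded at 4,000 per well and rested 5 h at 37 C/5% CO2, received compounds in DMSO for 16 h at 37 C. CellTiter-Glo was then added, and luminescence was read after 30 min at room temperature to gauge cytotoxicity.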

[4] = qHTS assay for small molecule disruptors of the mitochondrial membrane potential - cell viability (AID 720634; calls by dose curve;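 further: human HepG2 liver cancer cells; series mostly up to about 83 µM; nearly all actives have a fitted effect of over 20% in size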)
Method in brief: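 HepG2 cells seeded overnight at 37 C, then exposed to compound or DMSO for 1 hr at 37 C, 5% CO2. m-MPI dye added, then CellTiter-Glo for 30 min at room temperature; viability read as ATP luminescence.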

[5] = qHTS assay for small molecule disruptors of the mitochondrial membrane potential (AID 720635); further: potency means the concentration at half of the fitted maximal effect
Method in brief: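 HepG2 cells (2,000/well) attached overnight at 37C, then took compound for 1 hr at 37C, 5% CO2. Mito-MPS dye was added for 30 min; fluorescence was read at 490/535 nm (monomers) and 540/590 nm (aggregates).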

[6] = qHTS assay to test for compound auto fluorescence at 590 nm (red) in HepG2 cells (AID 720674); further: potency means the concentration at half of the fitted maximal effect
Method in brief: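 Intrinsic compound fluorescence in the red window (Ex/Em 540/590 nm) is measured in attached HepG2 cells exposed for 1 hr, DMSO vehicle as baseline, benchmarked to Rose Bengal sodium.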

[7] = qHTS assay to test for compound auto fluorescence at 535 nm (green) in HepG2 cells (AID 720675); further: potency means the concentration at half of the fitted maximal effect
[8] = qHTS assay to test for compound auto fluorescence at 460 nm (blue) in HEK293 cells (AID 720678)
Method in brief: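 Blue-channel (Ex/Em 405/460 nm) intensity measured in HEK293 cultures after overnight compound exposure at 37C; signal expressed relative to triamterene. Cells plated 2,000 per well in 10% dialyzed FBS medium and allowed 4-5 hr to attach.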

[9] = qHTS assay to test for compound auto fluorescence at 590 nm (red) in HEK293 cells (AID 720679); further: potency means the concentration at half of the fitted maximal effect
Method in brief: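 Red-channel autofluorescence (Ex/Em 540/590 nm; Rose Bengal sodium reference) was measured after overnight 37C, 5% CO2 exposure of attached HEK293 cells, 2,000 per well in medium with 10% dialyzed FBS.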

[10] = qHTS assay for small molecules that induce genotoxicity in human embryonic kidney cells expressing luciferase-tagged ATAD5 - cell viability (AID 651634; calls by dose curve; further: nearly all actives have a fitted effect of over 25% in size)
Method in brief: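 HEK293T cells expressing luciferase-tagged ATAD5 were exposed to compound or DMSO for 15.5 hr at 37C, 5% CO2. Viability was then read as live-cell protease activity by CellTiter-Fluor fluorescence after 30 min at 37C.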

Measured: Potency
On the % scale 0 is the no-effect control and ±100 the full control effect; tags describe the fitted curve by direction and shape or compound fluorescence and quenching.

CCCCCC1C(=O)CCC1CC(=O)OC (stereo not drawn)
not listed: [10]
inactive: all other assays above

O=C1OC2(c3ccccc31)c1cc(I)c(O)c(I)c1Oc1c2cc(I)c(O)c1I
inactive: [1] | [2] | [3] | [8]
active: [6] 11.2 µM and 20 µM and 17.8 µM | [7] 14.1 µM and 10 µM and 17.8 µM | [9] 17.8 µM [fluorescent] [middle of 4 runs]

Cc1ccc(S(=O)(=O)NCl)cc1
not listed: [10]
inactive: all other assays above

C=C[Si](OCCOC)(OCCOC)OCCOC
not listed: [4] | [5]
inactive: all other assays above

c1ccc2c(c1)[nH]c1ccccc12
active: [5] 19 µM and 21.7 µM
not listed: [4]
inactive: all other assays above

c1ccc2cc3ccccc3cc2c1
active: [5] 5.01 µM and 34.4 µM
not listed: [10]
inactive: all other assays above

COC(=O)C(C)Oc1ccc(Oc2ncc(C(F)(F)F)cc2Cl)cc1 (stereo not drawn)
not listed: [4] | [10]
inactive: all other assays above

C=CN1CCCC1=O
not listed: [5] | [10]
inactive: all other assays above

COc1ccc(-c2coc3cc(O)cc(O)c3c2=O)cc1
active: [2] 1.38 µM and 3.86 µM | [5] 3.09 µM and 6.86 µM
not listed: [1] | [4]
inactive: all other assays above

c1ccc2c(c1)ccc1ncccc12
active: [5] 27.3 µM
not listed: [1] | [3] | [4]
inactive: all other assays above

CCC/C=C/C=O
not listed: [1] | [5] | [10]
inactive: all other assays above

Cc1ccc(/C(=C\CN2CCCC2)c2ccccn2)cc1
not listed: [1] | [2] | [10]
inactive: all other assays above

CCCCCCC(C)O (stereo not drawn)
not listed: [1]
inactive: all other assays above

CC(=O)O[C@]1(C(C)=O)CC[C@H]2[C@@H]3C=C(C)C4=CC(=O)CC[C@]4(C)[C@H]3CC[C@@]21C
not listed: [1] | [5]
inactive: all other assays above

CC1(C)O[C@@H]2C[C@H]3[C@@H]4C[C@H](F)C5=CC(=O)C=C[C@]5(C)[C@@]4(F)[C@@H](O)C[C@]3(C)[C@]2(C(=O)CO)O1
not listed: [1] | [3] | [10]
inactive: all other assays above

C[N+](C)(C)CCO
not listed: [1]
inactive: all other assays above

O=C(O)COCCN1CCN(C(c2ccccc2)c2ccc(Cl)cc2)CC1 (stereo not drawn)
not listed: [1] | [4] | [5]
inactive: all other assays above

FC(F)(F)C(Cl)Br (stereo not drawn)
not listed: [1] | [4]
inactive: all other assays above

C=CC(C)(O)CCC=C(C)C (stereo not drawn)
not listed: [1]
inactive: all other assays above

OC[C@H]1O[C@@H]2O[C@H]3[C@H](O)[C@@H](O)[C@@H](O[C@H]4[C@H](O)[C@@H](O)[C@@H](O[C@H]5[C@H](O)[C@@H](O)[C@@H](O[C@H]6[C@H](O)[C@@H](O)[C@@H](O[C@H]7[C@H](O)[C@@H](O)[C@@H](O[C@H]1[C@H](O)[C@H]2O)O[C@@H]7CO)O[C@@H]6CO)O[C@@H]5CO)O[C@@H]4CO)O[C@@H]3CO
not listed: [1] | [4]
inactive: all other assays above

CC1(C)NC(=O)N(c2ccc([N+](=O)[O-])c(C(F)(F)F)c2)C1=O
not listed: [1] | [5]
inactive: all other assays above

CCOC(=O)C(C)Oc1ccc(Oc2cnc3cc(Cl)ccc3n2)cc1 (stereo not drawn)
inactive: [2] | [4] | [6] | [7] | [8] | [9]

NCCN
inactive: [1] | [3] | [6] | [7] | [8] | [9]

COc1ccc2nc(N)sc2c1
not listed: [1] | [3] | [10]
inactive: all other assays above

Oc1ccc(C(c2ccc(O)cc2)C(Cl)(Cl)Cl)cc1
active: [3] 68.3 µM | [5] 6.09 µM and 6.86 µM
not listed: [1]
inactive: all other assays above

C=C[C@H]1CN2CC[C@H]1C[C@@H]2[C@@H](O)c1ccnc2ccc(OC)cc12
not listed: [1] | [3] | [5]
inactive: all other assays above

Cc1cccc(Nc2ccccc2C(=O)O)c1C
inactive: [2] | [3] | [6] | [7] | [8] | [9]

C=C[C@H]1CN2CC[C@H]1C[C@H]2[C@H](O)c1ccnc2ccc(OC)cc12
not listed: [1] | [3]
inactive: all other assays above
